# Screening data (PubChem)
# APE1 inh – APE1 (human) endonuclease inhibition. Potency, µM (series often up to 65.8 µM), for inactives: top-dose activity change, negative = inhibition, hits mostly inhibitors. AID 2517. actives 0.35% (n = 350,000). P27695. recombinant APE1, TAMRA/BHQ-2 abasic DNA cleavage fluorescence;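 also: plate controls were vehicle for no effect and reference inhibitor for full effect; nearly all actives have a fitted effect of over 55% in size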
# Target sequence (P27695 whole entry, looked up): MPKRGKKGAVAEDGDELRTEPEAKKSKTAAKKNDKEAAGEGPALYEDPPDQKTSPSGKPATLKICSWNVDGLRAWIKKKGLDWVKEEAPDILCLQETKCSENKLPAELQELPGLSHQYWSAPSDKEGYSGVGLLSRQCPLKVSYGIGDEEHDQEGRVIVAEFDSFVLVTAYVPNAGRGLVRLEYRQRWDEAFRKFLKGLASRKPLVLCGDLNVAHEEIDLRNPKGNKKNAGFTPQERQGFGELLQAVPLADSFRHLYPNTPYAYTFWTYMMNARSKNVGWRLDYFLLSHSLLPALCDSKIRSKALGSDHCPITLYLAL
#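 Enzyme (0.75 nM final) and test compound are incubated 15 min at room temperature before adding 50 nM quenched THF abasic-site duplex. Cleavage dequenches TAMRA, followed at 525/598 nm over three reads one minute apart.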
# BLM helicase inh-1 – Bloom syndrome helicase (human) inhibition. P54132. recombinant BLM DNA unwinding, fluorescence dequenching. Potency, µM (titrated, usually from 56.1 µM), for inactives: top-dose activity change, negative = inhibition, hits mostly inhibitors. actives 0.2% (n = 350,000);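 also: plate controls were vehicle for no effect and no enzyme for full effect; nearly all actives have a fitted effect of over 35% in size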
# FEN1 inh-1 – human FEN1 inhibition; P39748; actives 0.35% (n = 390,000); Recombinant FEN1 flap cleavage, fluorescence, 15 min; Potency, µM (doses to about 114 µM), for inactives: at the top dose activity change, negative = inhibition, usual class: inhibitors; also: % is scaled to controls: 0 for no effect and ±100 for the full control effect; nearly all actives have a fitted effect of over 65% in size
#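 Recombinant FEN1 (10 nM) was preincubated with pin-transferred compounds for 15 min at room temperature, then flap DNA substrate (50 nM final) was added. Plates were read at 0 and 15 min, and normalized concentration–response data were fitted to a four-parameter Hill equation.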
# L3MBTL1 inh – inhibitors of human L3MBTL1; Potency, µM (titrated, usually from 57.1 µM), without a hit: at the highest dose activity, negative = inhibition, hits mostly inhibitors; actives 0.66% (n = 230,000); AlphaScreen L3MBTL1–H3K9me1 peptide binding; Q9Y468; also: % is scaled to controls: 0 for no effect and ±100 for the full control effect; nearly all actives have a fitted effect of over 60% in size
#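 AlphaScreen assay: L3MBTL1 (50 nM final) was preincubated 30 min at room temperature with biotinylated H3(1-15)K9me1 peptide (75 nM final), then 30 min with library compounds; streptavidin donor and nickel chelate acceptor beads (10 ug/mL final) added, 30 min dark.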
# RECQ1 inh – inhibitors of human RECQ1 DNA helicase | Potency, µM (series often up to 57.3 µM), for inactives: at the highest dose activity, negative = inhibition, most hits filed as inhibitors | P46063 | actives 0.54% (n = 240,000) | RECQ1 DNA unwinding, red fluorescence kinetic read;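 also: plate controls were vehicle for no effect and no enzyme for full effect; nearly all actives have a fitted effect of over 30% in size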
#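 50 nM RECQ1T1 preincubated 15 min with compound in Tris pH 8.0 buffer with MgCl2, DTT, Tween-20 and 2.5 ug/ml poly(dI-dC); started with 200 nM TAMRA/BHQ-2 forked duplex and 2 mM ATP. Unwinding read as fluorescence (525/598 nm), two reads 2 h apart.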
# WRN helicase inh-1 – inhibitors of human WRN helicase; Potency, µM (series often up to 114 µM), without a hit: at the highest dose activity change, negative = inhibition, hits mostly inhibitors; WRN helicase unwinding, fluorescent forked duplex, kinetic; actives 0.46% (n = 360,000); AID 651768; also: % is scaled to controls: 0 for no effect and ±100 for the full control effect; nearly all actives have a fitted effect of over 55% in size
#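 Kinetic red-fluorescence monitoring (525/598 nm) tracks WRN helicase activity after 100 nM fluorophore-quencher forked duplex and 2 mM ATP are added to 20 nM enzyme pretreated 15 min at room temperature with compound.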
# FEN1 inh-2 – FEN1 inhibition, cherry-pick retest; shares compounds with FEN1 inh-1; FEN1 flap cleavage, TAMRA/BHQ2 fluorogenic DNA substrate; Potency, µM, most hits filed as inhibitors; actives 79% (n = 880); AID 720498; also: nearly all actives have a fitted effect of over 60% in size
# WRN helicase inh-2 – confirmation of human WRN helicase inhibitors. shares compounds with WRN helicase inh-1. actives 63% (n = 610). Potency, µM (top dose mostly 57.1 µM), for inactives: top-dose activity, negative = inhibition, hits mostly inhibitors. AID 720497. WRN helicase DNA unwinding, fluorescence kinetic; also: nearly all actives have a fitted effect of over 65% in size
# TO displacement – DNA binding via thiazole orange displacement | shares compounds with WRN helicase inh-1 | thiazole orange DNA binding displacement, fluorescence | Potency, µM (doses to about 57.1 µM), for the others: at the highest dose activity change, negative = inhibition, hits mostly inhibitors | actives 10% (n = 610) | AID 720499;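 also: drop in dye fluorescence marks compound binding to DNA; % is scaled to controls: 0 for no effect and ±100 for the full control effect; nearly all actives have a fitted effect of over 60% in size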
# BLM helicase inh-2 – counter-screen for WRN helicase inhibitors: human BLM helicase inhibition; shares compounds with WRN helicase inh-1; AID 720503; Recombinant BLM helicase DNA unwinding, red fluorescence; actives 60% (n = 610); Potency, µM (highest dose often 57.1 µM), for inactives: at the top dose activity change, negative = inhibition, usual class: inhibitors; also: nearly all actives have a fitted effect of over 60% in size
# Active calls of the source: *; i = inactive; ? = inconclusive; nt = no result given; [ ] = dose if it differs, or a comment. Compounds with a hit are over-represented: about 1% of the library has one in this group of screens. Calls follow the shape of the dose curve; as a rule, active = well fitted curve in the direction sought with a large enough effect; inconclusive = small, poorly fitted or top-dose-only effect, or another doubt; inactive = no such curve, though single readings can be large; an effect the other way counts as inactive or inconclusive. Potency is read from the fitted curve at half-maximal effect.
SMILES,APE1 inh,BLM helicase inh-1,FEN1 inh-1,L3MBTL1 inh,RECQ1 inh,WRN helicase inh-1,FEN1 inh-2,others
Cc1c(N=Nc2c(-c3ccc([N+](=O)[O-])cc3)[nH]n(C(N)=S)c2=O)cccc1[N+](=O)[O-],-8.1%,-9.8%,?,-5.9%,i,?,67.5*,
Cc1ccc(N2CC(C(=O)OCC(=O)c3ccc[nH]3)CC2=O)cc1 (stereo not given),-4.8%,nt,0.8%,-0.7%,nt,0.2%,nt,
C/C(=N/NC(=O)c1cc2ccccc2cc1O)C1C(=O)c2ccccc2C1=O,?,28.2µM*,50.1µM*,nt,?,44.7µM*,60.1*,WRN helicase inh-2=15.2µM*;TO displacement=3.41µM*;BLM helicase inh-2=15.2µM*
O=C(O)C1Nc2c(C(F)(F)F)ccc(Cl)c2C2C=CCC12 (stereo not given),26.5%,-4.5%,10.0%,nt,nt,-11.0%,nt,
O=C(O)CCNc1cc(N2CCN(C(=O)c3ccco3)CC2)c2noc3c2c1C(=O)c1ccccc1-3,-33.5%,-15.9%,31.6µM*,nt,nt,17.8µM*,30.1*,
COc1ccc(/C=N/NC(=O)c2ccccc2OC)cc1COc1ccccc1[N+](=O)[O-],2.1%,?,2.9%,nt,nt,?,nt,WRN helicase inh-2=?;TO displacement=-4.6%;BLM helicase inh-2=-20.3%
Cc1ccc(C(=O)NNC(=O)c2ccc(S(=O)(=O)N3CCCCC3)cc2)cc1,-9.7%,nt,-16.0%,4.9%,nt,35.5µM*,nt,WRN helicase inh-2=-17.1%;TO displacement=-1.8%;BLM helicase inh-2=?
O=C(O)c1cc(-c2ccc(/C=C3\NC(=O)N(c4ccc(Cl)cc4)C3=O)o2)ccc1Cl,25.1µM*,52.2%,?,7.94µM*,?,35.5µM*,nt,WRN helicase inh-2=6.81µM*;TO displacement=?;BLM helicase inh-2=24.1µM*
Cc1[nH][nH]c(=O)c1C(c1ccc(-c2ccc(F)cc2)o1)c1c(C)[nH][nH]c1=O,-7.6%,-22.0%,0.0%,?,6.8%,10.8%,nt,
O=C(O)CN1C(=O)/C(=C\C(Br)=C\c2ccccc2)SC1=S,-10.8%,-5.2%,?,nt,nt,?,nt,WRN helicase inh-2=21.5µM*;TO displacement=-7.0%;BLM helicase inh-2=21.5µM*
O=C(O)c1ccc(COc2ccccc2/C=C2\NC(=O)N(Cc3ccccc3F)C2=O)cc1,3.2%,-0.1%,-13.8%,-12.8%,-3.4%,-31.5%,nt,
CCC(=O)N/C(N)=N/c1nc(C)c2cc(OC)ccc2n1,2.0%,87.7%,79.4µM*,3.9%,-7.3%,44.3%,?,
Cc1csc(NC(=O)CCC(=O)N(CC(=O)NC2CCCCC2)c2ccccc2)n1,30.2%[12.4 µM],0.1%,1.3%,nt,nt,2.1%,nt,
O=c1c2ccccc2sn1-c1ccccc1F,nt,nt,nt,nt,nt,-4.8%,nt,
COC(=O)c1c(NC(=O)CCCOc2ccc(C)cc2)sc2c1C(C(=O)OC)CC2 (stereo not given),nt,-10.2%,79.4µM*,nt,nt,nt,nt,WRN helicase inh-2=-23.2%;TO displacement=24.1µM*;BLM helicase inh-2=?
C[n+]1c(/C=C/c2ccc3c(c2)OCO3)ccc2ccccc21,4.5%,1.0%,0.5%,nt,11.5%,4.0%,nt,
COc1cc2c(Cc3ccccc3)cncc2cc1O,nt,nt,2.2%,nt,nt,-0.7%[11.6 µM],?,
